About 79,000 compounds went through this panel and 15% of them were active in at least one assay; those are over-represented in the sample as a whole. Calls of active or inactive are those of the source. Cut-off read from the data, not from the text of the source: active = growth inhibition above about 70%; inactive = the rest.
Experiment: NCI Yeast Anticancer Drug Screen. Data for the mec2-1 strain (AID 157)
Settings: S. cerevisiae mec2-1 strain, at 50.0 µM, active compounds read high
Procedure, shortened: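 Vehicle-treated cultures served as reference for growth inhibition of compound-exposed mec2-1 yeast.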

SMILES	growth inhibition
Cc1cccc(NC(=O)C(Cl)Cl)n1	-20.8% (inactive)
COC(=O)c1nc(=S)[nH]c(C(=O)OC)c1C(=O)c1cccc2ccccc12	34.4% (inactive)
CC(=N/N(C)c1ccccc1)/C(C)=N/N(C)c1ccccc1	6.7% (inactive)
O=C(C(=Nc1ccccc1)C(=Nc1ccccc1)C(=O)c1ccccc1)c1ccccc1	32.1% (inactive)
CCc1c(NCCO)c(C(=O)NCCO)c2nc3ccccc3n2c1NCCO	9.65% (inactive)
O=C1OC(=O)C2C1C1C=CC2C1(c1ccccc1)c1ccccc1 (centres undefined)	4.25% (inactive)
CC(=O)OCC1OC(n2cnc3c(N)ncnc32)C(O)C1O (centres undefined)	-6.45% (inactive)
Clc1cccc(C2N3CCCCC3[C@@H]3c4[nH]c5ccccc5c4CCN23)c1 (some centres undefined)	-1.85% (inactive)
CC1(C)SCCNC1=O	8.45% (inactive)
O=C1NC(=Nc2ccccc2Cl)SC1C(=O)Nc1ccc([N+](=O)[O-])cc1[N+](=O)[O-] (centres undefined)	7.85% (inactive)
CCSCC1C(=O)C23C(O)C1CCC2C12COC3(O)C(O)C1C(C)(C)CCC2O (centres undefined)	18.4% (inactive)
CC(C)(C)NC(=S)N/N=C/c1ccccn1	85.2% (active)
N#CC(C(=O)O)C1(c2ccccc2)CCCCC1 (centres undefined)	4.95% (inactive)
CC(C)(C)c1cc(-c2c3nc(c(-c4cc(C(C)(C)C)cc(C(C)(C)C)c4)c4ccc([nH]4)c(-c4cc(C(C)(C)C)cc(C(C)(C)C)c4)c4nc(c(-c5cc(C(C)(C)C)cc(C(C)(C)C)c5)c5ccc2[nH]5)C=C4)C=C3)cc(C(C)(C)C)c1	15.4% (inactive)

Reference: PubChem BioAssay (NCI)
